Pf Dd2 growth: inhibitors of Plasmodium falciparum Dd2 growth. P. falciparum Dd2 growth, SYBR Green, 72 h. Potency, µM (series often up to 28.9 µM), without a hit: top-dose activity, negative = inhibition, most hits filed as inhibitors. 120,000 tested, 4.3% active. AID 1347417; active = well fitted inhibition curve with a large enough effect;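 also: plate controls were DMSO vehicle for no effect and reference drug for full effect; nearly all actives have a fitted effect of over 65% in size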
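Readout: SYBR Green fluorescence, 485 nm excitation, 535 nm emission, after ~16 h lysis at 37C. Before that, Dd2-infected red cells (2.5% hematocrit) grew 72 h with compound, 29 uM top final concentration.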
The depositor's hits bear a star; i = inactive; [ ] = another dose, or the depositor's remark. The entries come from a sample that favours hits as a whole. Potency is read from the fitted curve at half-maximal effect.

SMILES	Pf Dd2 growth
CN1CCN(c2nc3c(c(=O)[nH]2)CCN(Cc2ccc(Br)s2)CC3)CC1	19%[5.79 µM]
CC1=C(C(=O)NC(C)(C)C)C(c2ccc(Cl)cc2)N2C(CC(=O)N3CCCC3)=CSC2=N1 (centres undefined)	-28%
N#C/C(=C/c1cn(Cc2ccc(F)cc2)c2ccccc12)C(=O)Nc1cccc(Cl)c1	10µM*
COc1cc2c(cc1OC)C(COc1ccccc1OC)N(C(=O)COc1ccc(Cl)cc1)CC2 (centres undefined)	8.9µM*
CCc1ccc(NC(=O)Cn2cccc2-c2nc(-c3ccc(OC)c(F)c3)no2)cc1	2µM*
Cc1ccc(CN(Cc2cccn2-c2nnc(N3CCCC3=O)s2)C(=O)Nc2ccccc2Cl)cc1	11µM*
CNS(=O)(=O)c1ccc(CN2CCC3(CCNCC3)C2)cc1	-3%
O=c1c2sc3ccccc3c2n(Cc2cccc(C(F)(F)F)c2)c(=O)n1Cc1ccc(F)cc1	11µM*
O=C(Nc1ccc([C@@H](O)[C@H]2COCC(=O)N2CCCc2ccccc2)cc1)c1cnccn1	13µM*
O=C1OCC2(CCN([S+](=O)([O-])c3ccc(C(F)(F)F)cc3)C2)N1Cc1ccccn1 (centres undefined)	-6%
CC(C)S(=O)(=O)N1CCC(OC2CCN(Cc3cccnc3)CC2)CC1	20%
FC(F)(F)c1ccc2c(c1)nc1n2[C@@H](CNC2CCOCC2)COC1	i
Cc1cc(N2CCN(C)C3(CCNC(=O)CC3)C2)nc(N2CCCCC2)n1 (centres undefined)	-22%
CCOCCOC1CCN(C(=O)Nc2ccccc2F)CC1	i
COc1ccc(-c2noc([C@@H]3C[C@@H](O)CN3Cc3ccc(F)cc3)n2)cc1	i
O=C(c1ccccc1)N1Cc2[nH]cnc2C[C@H]1c1nc(-c2ccc(Cl)cc2)no1	i
COc1ccc(OCc2nc(C)c(CCO)c(=O)n2CC(=O)NCc2cccs2)cc1	-21%
O=C(c1ccccc1OCC1CCCN(Cc2ccc(F)cc2Cl)C1)N1CCOCC1 (centres undefined)	i
CCCCN1C(=O)c2ccccc2C(C(=O)NCc2ccccn2)C12CCCCC2 (centres undefined)	i
O=S(=O)(c1ccccc1)c1nc(-c2cccs2)oc1SCc1ccc(F)cc1	3%
O=C(c1nc(-c2ccc(Cl)cc2)c2ccccn12)N1CCCC1	11µM*
CCCc1nnc(C[C@@H]2C[C@@H](C(C)C)[C@H](CN3CCN(C(C)=O)CC3)C=C2C)o1	11µM*
COc1cc(Nc2nc(SCc3cccc(Cl)c3)nc3ccccc23)cc(OC)c1	10µM*
Cc1ccc(Cn2c(C3CCN(C(=O)c4ccc(C)cc4)CC3)n[nH]c2=O)cc1	-24%
CCOc1ccc(OCC)c(NC(=O)c2cc3n(n2)CC(c2ccc(Cl)cc2)OC3)c1 (centres undefined)	-1%
SMILES	Pf Dd2 growth
CCCS(=O)(=O)N1CCC(N2C(=O)C(OC)C23CCOCC3)CC1 (centres undefined)	-13%
CCCS(=O)(=O)N1CC[C@@H]2COCCN(Cc3ccccc3)[C@@H]2C1	-18%
CNC(=O)[C@@H]1CN(S(=O)(=O)c2ccccc2F)C[C@H]1COC	15%
COc1cccc(CC(=O)NC2CCCN(c3cc(-c4ccc(F)cc4)[nH]n3)C2)c1 (centres undefined)	i
CCCC(=O)N1CCN(C2CCN(CCc3ccccc3)C2=O)CC1 (centres undefined)	-2%
CC(=O)c1ccc(N2C(=O)N(CC(=O)c3ccc(C)cc3)c3ccccc3S2(=O)=O)cc1	-21%
CCc1cccc(NC(=O)CN2C(=O)NC(c3ccc(C)cc3)C3=C2COC3=O)c1 (centres undefined)	-15%
CN(C)c1nc2c(c(=O)[nH]1)CCN(C(=O)CCc1ccccc1)CC2	24%[5.79 µM]
O=C(CN1CC2CC(C1)[C@H]1CCCC(=O)N1C2)NCc1ccc(F)cc1F (some centres undefined)	-17%
O=C(NC1CCCC1)c1ccc2c(c1)N(Cc1ccccc1Cl)C(=O)c1ccccc1S2	-9%
O=C(C[C@@H]1CCNC[C@@H]1Cc1cc(CC2CCCCC2)on1)NCc1ccco1	i
O=C(c1cncc(N2CCCC(CCc3cccc(F)c3)C2)n1)N1CCCCC1 (centres undefined)	11µM*
COc1cc(OC)c(NC(c2nnc(-c3ccccc3)o2)c2ccc(F)cc2Cl)cc1Cl (centres undefined)	6.3µM*
COc1ccc(-n2nc(C3CCCN(C(=O)c4ccc(C(F)(F)F)cc4)C3)[nH]c2=O)cc1 (centres undefined)	-18%
Cc1[nH]c2ccccc2c1SCCNC(=O)c1ccccc1F	-8%
CCC(O)c1cc2n(n1)CCN(C(=O)c1nc(N)nc3c1CCCC3)C2 (centres undefined)	-17%
COc1cccc(NC(=O)Cn2c(-c3cnccn3)nc(C)c(CCO)c2=O)c1	i
CCOC(=O)C1=CN(CC(=O)Nc2cccc(Cl)c2)S(=O)(=O)N=C1C	-5%
Cc1ccc(S(=O)(=O)c2c(Nc3ccccc3)sc(C(=O)c3ccc4c(c3)OCO4)c2N)cc1	13µM*
Cc1cnc(C(=O)N(C)C2CCc3nn(CC4CC4)c(=O)n3CC2)cn1 (centres undefined)	i
Cc1ccccc1-c1noc(CNC(C)c2ccc(-n3cncn3)cc2)n1 (centres undefined)	2%
CCCN(Cc1nccn1C)C(=O)c1cccc(C2CCNC2)c1 (centres undefined)	15%
CS(=O)(=O)N1CCc2ccc(C(=O)NCc3ccc(N4CCOCC4)cc3)cc21	i
COC(=O)Cc1c(C)c2ccc3c(c2oc1=O)CN(Cc1ccc(Cl)cc1)CO3	7.1µM*
COc1c(F)cccc1C(=O)N1CCC(Cc2ccc(C(=O)O)cc2)C1 (centres undefined)	-15%
SMILES	Pf Dd2 growth
CC(C)(Oc1ccc(Cl)cc1)C(=O)Nc1ccc(-c2nc3ncccc3o2)cc1	i
COCC(=O)NC[C@H]1OC[C@@H](NC2CCCCC2)[C@@H]1O	20%[44.1 µM]
Cc1ccc(C2C=C(c3ccccc3)Nc3nc(NS(=O)(=O)c4ccccc4)nn32)cc1 (centres undefined)	0%
NC(=O)Cc1c[nH]c2ncc(-c3cccc(CO)c3)cc12	-1%[44.1 µM]
CC1CCc2c(sc(NC(=O)CCCOc3ccccc3)c2C(N)=O)C1 (centres undefined)	30%
COc1ccc(C2(C(=O)NCC3Cn4cccc4C(=O)N3C)CC2)cc1 (centres undefined)	20%
COc1ccc(-c2ccccc2NC(=O)C2CCCN(Cc3cnc(SC)nc3)C2)cc1 (centres undefined)	-25%
COC(=O)[C@@H]1Cc2c([nH]c3ccccc23)[C@H]2C[C@@H](NCc3cccnc3)C[C@@H](c3ccccc3)N21	-23%
O=C(NC1CC1)[C@@H]1C[C@H](Oc2ccccc2)CN1C(=O)CC1CCCC1	3%
CN1CCCN(C(=O)c2cc(F)cc(F)c2)c2ccccc21	i
O=C(CCC1CCCN(S(=O)(=O)c2ccccc2)C1)NC1CC1 (centres undefined)	-3%
CSCC(=O)N1CCCC(CCc2cccc(F)c2)C1 (centres undefined)	-20%
COC[C@H]1CCCN1[C@@H]1[C@H](O)[C@H](CO)O[C@@H]1CNS(=O)(=O)c1cccs1	-13%
COc1ccc(NC(=O)c2c(NCc3ccc(C)o3)sc3c2CCC(C)C3)cc1 (centres undefined)	8.9µM*
CCS(=O)(=O)N1CCC2(CCCN(C3CCOCC3)C2=O)C1 (centres undefined)	-8%
COc1cccc(-c2cc3c(=O)n(CCNC(=O)COc4cccc(C)c4)ccn3n2)c1	-20%
COCCn1cnnc1CNc1cc(C)nc2c(C)c(C)nn12	-10%
Fc1ccc(-c2noc([C@@H]3Cc4nc[nH]c4CN3Cc3ccccc3)n2)cc1Cl	i

High-throughput results: PubChem, National Center for Advancing Translational Sciences (NCATS)
